Assay outcomes deposited in PubChem by ICCB-Longwood Screening Facility, Harvard Medical School.
Compounds with a hit are over-represented: about 1.5% of the library has one in this group of screens.
PV pol inh = poliovirus RdRp elongation inhibitors, primary screen, biochemical, fluorescence polarization, total intensity. poliovirus polymerase elongation; hits give low values. 150,000 tested, 0.66% active. % elongation, % (compound at 16.7 µg/mL). Genome polyprotein (Poliovirus type 1 (strain Mahoney)), P03300; in the data active means % elongation below about 90%
MenB inh = M. tuberculosis MenB inhibitors, primary screen, biochemical, absorbance; 1,4-dihydroxy-2-naphthoyl-CoA synthase (Mycobacterium tuberculosis (strain ATCC 25618 / …; MenB enzyme assay, absorbance read-out; inhibition, % (concentration not given with the values); 100,000 tested, 0.43% active; in the data active means inhibition above about 21%, passing the limit was not always enough
Mtb MbtI inh = MbtI salicylate synthase inhibitors, primary screen, biochemical, fluorescence intensity | P9WFX0 | purified MbtI enzyme, fluorescence intensity read-out | inhibition, % (test concentration not listed) | 100,000 tested, 0.89% active; in the data active means inhibition mostly above about 56%, no sharp cut-off; inactive means mostly below about 77%
Target sequence (P9WFX0 whole entry, looked up): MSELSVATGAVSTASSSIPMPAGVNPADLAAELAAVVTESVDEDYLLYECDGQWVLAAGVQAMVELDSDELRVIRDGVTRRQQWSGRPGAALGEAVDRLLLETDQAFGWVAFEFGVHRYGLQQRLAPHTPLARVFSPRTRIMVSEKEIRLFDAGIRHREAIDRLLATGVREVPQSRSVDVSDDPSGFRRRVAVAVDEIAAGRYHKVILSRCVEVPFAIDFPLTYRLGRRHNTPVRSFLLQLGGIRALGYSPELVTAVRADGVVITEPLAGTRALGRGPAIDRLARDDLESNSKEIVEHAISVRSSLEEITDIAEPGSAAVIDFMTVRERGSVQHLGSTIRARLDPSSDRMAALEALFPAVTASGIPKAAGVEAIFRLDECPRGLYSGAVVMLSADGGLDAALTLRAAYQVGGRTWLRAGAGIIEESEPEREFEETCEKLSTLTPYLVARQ
Each line names hits and unclear results; the compound was inactive in the other large screens.

O=C(CC(O)(c1ccccc1)c1ccccc1)Nc1ccccc1	none (no result: Mtb MbtI inh)
CNC(=O)c1c(N)sc2c1CCCCC2	none (no result: Mtb MbtI inh)
Nc1ccc2nc(CO)[nH]c2c1	none
CC(=NCc1cccnc1)c1c(C)[nH]n(-c2nc3ccccc3s2)c1=O	MenB inh 34
O=C(O)Cc1n[nH]c(=O)c2ccccc12	MenB inh 36.6
Oc1ccccc1Oc1cnn(-c2ccccc2)c1-c1ccccc1	none (no result: MenB inh)
O=C(O)CCC(=O)Nc1ccc(N2CCCCC2)c(C(=O)O)c1	none
Cc1ccc2nc(-c3ccc(NC(=O)CC4SC(=NCc5ccco5)NC4=O)cc3)sc2c1 (stereo unspecified)	none
O=C(CSc1nc2ccccc2o1)c1ccccc1	none (no result: Mtb MbtI inh)
CN(C)C(CNC(=O)c1ccccn1)c1ccco1 (stereo unspecified)	none
CC(C)(CO)C12CC3CC(CC(C3)C1)C2	none
O=c1oc2cc(Cl)c(O)c(Cl)c2s1	Mtb MbtI inh 99
CC(C)(C)c1cc2nc(C(F)(F)F)cc(Sc3ccccc3)n2n1	none
CC(C)Nc1nn(CN2CCN(C(=O)c3ccccc3)CC2)c(=S)s1	Mtb MbtI inh 77
O=C(Nc1sc2c(c1C(=O)NCc1ccco1)CCC2)c1cccs1	none
Nc1ccc(S(=O)(=O)NC2=NCCC2)cc1	none
CN1C(=O)S/C(=C/c2ccc(OCc3ccc(C(=O)O)o3)cc2)C1=O	none
Cc1cccc(NC(=O)c2c(NC(=O)C(F)(F)F)sc3c2CCCCC3)c1	none (no result: MenB inh, Mtb MbtI inh)
COc1ccccc1-n1cc(C(=O)c2ccccc2O)cc(C#N)c1=O	Mtb MbtI inh 96.4
CCOC(=O)c1c(NC(=O)c2cc(C(C)C)on2)sc(C(C)=O)c1C	none (no result: MenB inh, Mtb MbtI inh)
O=C(OCC(=O)N1c2ccccc2Sc2ccccc21)C1=COCCO1	none
Cc1[nH][nH]c(=O)c1CCCOc1ccccc1	none (no result: Mtb MbtI inh)
O=C(CCC(=O)c1cccs1)OCc1ccccc1	none (no result: MenB inh)
COc1cc(NS(=O)(=O)c2c(C)oc3c(F)c(F)c(F)c(F)c23)cc(OC)c1OC	none
CCNc1nc(NCC)n2c(SCC(=O)c3cccs3)nnc2n1	none (no result: Mtb MbtI inh)
O=c1oc(C23CC4CC(CC(C4)C2)C3)ns1	PV pol inh 73 (no result: Mtb MbtI inh)
Cc1ccc(C(=O)Sc2nnc3ccccn23)cc1	none (no result: MenB inh)
CC1CCN(c2c(N)cccc2Cl)CC1	none (no result: Mtb MbtI inh)
CC1=C/C(=N\OC(=O)Cc2ccccc2)C(C)=CC1=O	none
N#CC1=C2SCN(CCCc3ccccc3)CN2C(=O)CC1c1ccc(Cl)cc1 (stereo unspecified)	none
COc1ccc(CNC2CCCCC2)cc1OC	none
CC1=C(C(=O)Nc2ccc(CC(=O)N3CCN(c4ccccc4F)CC3)cc2)SCCO1	none
c1ccc(-c2nnc3sc(-c4ccc5c(c4)OCO5)nn23)cc1	none
C=CCN1C(=O)NC(=O)/C(=C\c2ccc(O)c(O)c2)C1=O	none
CCn1c(-c2cc(OC)ccc2OC)csc1=Nc1ccc(O)cc1	PV pol inh 87, Mtb MbtI inh 66
CCCN=c1ssc(=O)n1CCC	Mtb MbtI inh 66.8
Cc1nnc(C)c2c(C)n(-c3ccc4c(c3)OCO4)c(C)c12	none
OC(COc1ccc2ccccc2c1)Cn1ccnc1 (stereo unspecified)	none
COc1cc2nc(C)n(C(=S)S)c2cc1OC	PV pol inh 78.0
O=C(NCC1COC2(CCCCC2)O1)Nc1ccccc1 (stereo unspecified)	none
COc1cc(/C=C2/C(=N)N3C(=NC2=O)SN=C3S(=O)(=O)C(C)C)cc(Cl)c1OC(=O)c1ccco1	none
S=C1NC2=C(CCCC2)C2(CCCCC2)N1	none
c1ccc(-c2nnc(-c3ccccc3)n2-c2ccncc2)cc1	none (no result: PV pol inh, MenB inh)
CC1=NN(c2cccc(C(=O)O)c2)C(=O)/C1=C/c1ccc(-c2cccc(Cl)c2C)o1	PV pol inh 90.0
CN1C(=O)NC(=O)/C(=C\C=C\c2ccccc2)C1=O	Mtb MbtI inh 84.5
O=C(/C=C/c1ccccc1)ON1C(=O)CCC1=O	PV pol inh 35.0 (no result: Mtb MbtI inh)
Cc1cccc(N2C(=O)SC(C)C2=O)c1 (stereo unspecified)	none (no result: MenB inh)
CCNC(=O)CSCc1ccc(C)cc1	none
O=C(Nc1ccccn1)C(=NO)C(=O)Nc1ccccn1	none
N#Cc1c(N2CCCC2)nc(N)c2c(N)nc(N3CCCC3)cc12	PV pol inh 74
O=C(Nc1ccc2c(c1)OCCO2)C1CCCN(S(=O)(=O)Cc2ccccc2)C1 (stereo unspecified)	MenB inh 56
CC(C)c1ccccc1NC(=O)COC(=O)Cn1nnc(-c2ccccc2)n1	none
CCc1ccc(NC(=O)C(C)OC(=O)c2ccccc2NC(=O)c2ccco2)cc1 (stereo unspecified)	none
CC(C)C(NC(=O)c1ccc(C23CC4CC(CC(C4)C2)C3)cc1)C(=O)N(C)Cc1ccco1 (stereo unspecified)	none
C/C(=N/NC(=O)C(F)(F)F)c1cccs1	none
Cc1cc(C)n2c(SCC(N)=O)nnc2n1	none
O=C(Nc1cc(C(F)(F)F)cc(C(F)(F)F)c1)C(=S)N1CCCCC1	PV pol inh 76 (no result: Mtb MbtI inh)
CCOC(=O)/C(C#N)=C/c1cn(CCC#N)nc1-c1ccccc1	none
CCC1C/C(=C/c2ccccc2OC)C(=O)/C(=C/c2ccccc2OC)C1 (stereo unspecified)	none
CN1C(=O)Cc2ccccc21	none
Cn1nc(C(=O)N2CCc3ccccc32)c2c1-c1ccccc1S(=O)(=O)C2	none
O=C(Nc1ccccc1C(=O)O)c1cccs1	Mtb MbtI inh 89
Cc1nn(-c2ccccc2)c2c1P(=S)(N1CCOCC1)OC(c1ccccc1)=N2 (stereo unspecified)	PV pol inh 88.0
COc1ccc2c(c1)c(C(=O)Nc1nccs1)c(C)n2C1CCCCC1	none
CCOC(=O)c1sc(S(C)=O)c2c1CCCC2=O (stereo unspecified)	Mtb MbtI inh 63
CC(C)NC(=O)CC1OC(=O)c2ccccc21 (stereo unspecified)	none (no result: PV pol inh, MenB inh)
CC(C)(C)C(=O)NC(=S)Nc1ccccc1	none
CC12CN3CC(C)(C1O)C(O)C(C)(C3)C2O (stereo unspecified)	PV pol inh 86
Cc1ccc(Cl)cc1NC(=O)C1=NCCN1	PV pol inh 73.0
COC(=O)CC1SC(=O)NC1=S (stereo unspecified)	Mtb MbtI inh 83.7
O=C1OC2C(C(=O)O)Sc3c(sc(=O)n3-c3ccccc3)C2c2cc(Br)ccc21 (stereo unspecified)	MenB inh 39.3
O=C(CSc1nc2ccccc2s1)c1ccc(O)cc1O	none
N#CCOC(=O)c1cc(=O)c2ccccc2o1	PV pol inh 74.0
N#Cc1c(NC(=S)Nc2ccccc2)sc2c1CCC2	none (no result: Mtb MbtI inh)
Cc1ccc(Cl)cc1NC(=O)c1csnn1	none (no result: MenB inh, Mtb MbtI inh)
N#C/C(=C\Nc1ccc(C(=O)O)cc1)c1nc2ccccc2[nH]1	none
N#Cc1ccc(NC(=O)c2ccccc2C(F)(F)F)cc1	none (no result: MenB inh)
COc1ccc(Cl)cc1NC(=O)c1c(NCc2sccc2C)sc2c1CCCC2	PV pol inh 70 (no result: MenB inh, Mtb MbtI inh)
O=C(O)CCc1cnn(-c2ccccc2)c1	none
CCS(=O)(=O)c1ccc2oc(=S)[nH]c2c1	none
COc1ccc(-c2cn3c(n2)-c2ccccc2C3)cc1OC	none (no result: MenB inh)
O=C(CSc1ccc(Cl)cc1)NC(=O)NC1CCCC1	none
